# About 14,000 (4.5%) of roughly 310,000 compounds showed an effect of 50% or more. The effect is printed as a negative number. Many of the other results were omitted from the sample, so strong results are more common in it than they were.
# Target: human ether-à-go-go-related gene (hERG) potassium channel (human, UniProt Q12809)
# Assay: primary screen, population patch clamp on CHO cells stably expressing hERG; higher = less effect of the substance
# 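Also: peak tail current of the secondary pulse compared with the same well before compound.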
# human ether-à-go-go-related gene (hERG) potassium channel, sequence (Q12809 whole entry, looked up): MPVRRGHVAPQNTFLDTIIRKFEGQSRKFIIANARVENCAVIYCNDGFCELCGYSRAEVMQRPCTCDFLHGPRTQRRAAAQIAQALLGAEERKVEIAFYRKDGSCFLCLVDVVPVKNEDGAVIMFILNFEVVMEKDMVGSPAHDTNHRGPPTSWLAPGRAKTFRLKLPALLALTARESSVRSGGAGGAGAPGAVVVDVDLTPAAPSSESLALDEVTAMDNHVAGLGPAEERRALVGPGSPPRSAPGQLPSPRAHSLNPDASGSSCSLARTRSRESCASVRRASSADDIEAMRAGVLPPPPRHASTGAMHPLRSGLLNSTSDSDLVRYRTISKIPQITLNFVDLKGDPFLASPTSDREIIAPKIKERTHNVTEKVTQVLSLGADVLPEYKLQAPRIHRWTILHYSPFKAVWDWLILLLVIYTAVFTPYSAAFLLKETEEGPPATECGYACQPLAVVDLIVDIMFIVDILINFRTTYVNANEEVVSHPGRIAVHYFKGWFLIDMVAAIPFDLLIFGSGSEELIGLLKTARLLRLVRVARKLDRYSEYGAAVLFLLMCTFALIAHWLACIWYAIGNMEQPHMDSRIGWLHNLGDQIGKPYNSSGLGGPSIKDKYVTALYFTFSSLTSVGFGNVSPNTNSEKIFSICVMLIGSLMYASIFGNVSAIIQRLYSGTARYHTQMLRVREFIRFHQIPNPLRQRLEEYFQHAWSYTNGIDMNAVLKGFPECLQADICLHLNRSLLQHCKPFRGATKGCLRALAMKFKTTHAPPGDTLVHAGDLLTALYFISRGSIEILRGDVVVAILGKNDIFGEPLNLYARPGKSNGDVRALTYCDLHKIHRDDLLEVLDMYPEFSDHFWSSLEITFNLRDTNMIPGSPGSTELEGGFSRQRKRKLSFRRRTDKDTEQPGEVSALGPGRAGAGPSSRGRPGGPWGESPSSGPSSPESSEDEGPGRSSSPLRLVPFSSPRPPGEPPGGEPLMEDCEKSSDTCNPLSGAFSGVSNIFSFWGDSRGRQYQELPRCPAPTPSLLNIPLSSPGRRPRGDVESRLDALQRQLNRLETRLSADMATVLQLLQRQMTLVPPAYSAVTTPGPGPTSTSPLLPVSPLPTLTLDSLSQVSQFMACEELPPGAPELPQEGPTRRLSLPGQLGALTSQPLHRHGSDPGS
row,Structure (SMILES),"hERG current change (%, negative = inhibition) at 10uM [%]"
1,c1ccc(-c2nc(NCC3CCCO3)c3ccccc3n2)nc1 (stereo not drawn),-23.3
2,C=CCOc1cccc(C2C(C(=O)c3ccc(C)o3)=C(O)C(=O)N2CCCn2ccnc2)c1 (stereo not drawn),9.13
3,CCCCn1c(N)c(N(CCOC)C(=O)C2CCN(S(=O)(=O)c3ccc(F)cc3)CC2)c(=O)[nH]c1=O,-1.06
4,C=CCn1c(CCNC(=O)c2ccccc2F)nnc1SCC(=O)Nc1nc(C)cs1,-5.2
5,CCc1ccc(N2C(=O)NC(=O)C(CCc3ccncc3)(CCc3ccncc3)C2=O)cc1,-69.9
6,CC1CC(C)(C)NC(=S)N1CC(=O)NCc1ccc(F)cc1 (stereo not drawn),0.792
7,COc1ccc(CCNC(=O)C2CCCCC2C(=O)O)cc1OC (stereo not drawn),-2.9
8,CN(C)CCCN(C(=O)c1ccc(S(=O)(=O)N2CCCCCC2)cc1)c1nc2ccc(Br)cc2s1.Cl,-22
9,COc1cccc(CC2(CO)CCCN(CC3=Cc4cc(Cl)ccc4OC3)C2)c1 (stereo not drawn),-7.49
10,Cc1[nH]n(-c2ccccc2)c(=O)c1C=Nc1cnc2ccccc2c1,-8.67
11,COc1ccc(/C=C/C(=O)NC2CCN(Cc3ccccc3)CC2)cc1OC,-29
12,Cn1c(=O)n(-c2ccc(Cl)cc2)c(=O)c2c3c(sc21)COC(C)(C)C3,3.68
13,COc1ccc2oc(=O)c(C(=O)N3CCN(C(=O)c4ccco4)CC3)cc2c1,-12.9
14,CCC(CC)C1C(C#N)=C(N)Oc2cc(C)oc(=O)c21 (stereo not drawn),-12.7
15,Cc1cc(NC(=O)CN2CCN(C/C=C/c3ccccc3)CC2)c([N+](=O)[O-])cc1C,-12
16,O=C(O)C1CC=C(Cl)CC1C(=O)NCc1ccccc1 (stereo not drawn),6.61
17,CCN1CCN(C(=O)C2COc3ccccc3O2)CC1 (stereo not drawn),-7.48
18,CC(=O)NCCn1c(SCC(=O)OCc2ccccc2)nc2ccccc2c1=O,-60.2
19,O=C(NNC(=S)NC(=O)c1ccccc1[N+](=O)[O-])c1ccc(Cl)cc1Cl,-58.2
20,CC(Sc1nnc(Cc2cccs2)n1C1CCCCC1)C(=O)NCc1ccco1 (stereo not drawn),-5.59
21,CC(C)(C)OC(=O)N1CCC(c2c(C(=O)N3CCN(C(=O)c4ccco4)CC3)cnn2-c2ccc(F)cc2F)CC1,-19.6
22,O=C(CSc1nnc(-c2ccco2)n1Cc1ccccc1)NC(=O)NCc1ccccc1,-13.3
23,Cc1cc2nc(C3CCN(Cc4nnnn4Cc4cccs4)CC3)[nH]c2cc1C,-83
24,O=C(CSc1nnc(-c2ccc(F)cc2)o1)N1CCN(C(=O)c2ccco2)CC1,-38.4
25,Cc1sc2nc(CN3CCCCC3)nc(N3CCN(C(=O)c4ccco4)CC3)c2c1C,-75
26,COc1ccc(OCC(O)CNc2ccc(Br)cc2)cc1 (stereo not drawn),9.56
27,CCc1ccc(-c2cc3c(=O)n(CC(=O)NCCCN4CCC(Cc5ccccc5)CC4)nc(C)n3n2)cc1,2.48
